Sampled rows, rich in hits. Any-hit rate of the full collection: about 6.8%.
Abs 340nm: compound absorbs light at 340 nm | compound absorbance at 340 nm, fold over control | fold change at 10 µM | 65,000 tested, under 10 active;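 active means at 10 µM dose, initial 340 nm absorbance at least 2 fold that of control wells; inactive means change under 2 fold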;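 further: initial absorbance extrapolated from kinetic A340 decline of NADH oxidation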
Spn MK inh: inhibitors of Streptococcus pneumoniae mevalonate kinase; purified MK, PK/LDH-coupled NADH absorbance 340 nm; inhibition, % at 10 µM; actives 0.48% (n = 65,000);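 active means ranked among the strongest by inhibition in the single 10 µM screen, a fixed top-ranked set picked for dose follow-up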
NADH enzymes: blocks coupling enzymes of NAD/NADH assays; IC50, µM (top dose mostly 10 µM), inactives show at the top dose inhibition; actives 0.02% (n = 65,000); coupled PK/LDH NADH assays, four targets; AID 774;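 active means single-dose screening hits from any of four coupled enzyme assays that gave an IC50 when retested across doses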;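 further: the DPM-DC format reads NADH fluorescence rather than 340 nm absorbance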
Fluor 339 460: intrinsic fluorescence of library compounds, ex339/em460 – biochemical, MLSMR library, data from DPM-DC assay, artefact control, profiling panel | actives 5.5% (n = 65,000) | fluorescence fold increase at 10 µM | compound autofluorescence, ex339/em460 nm, NADH buffer; active compounds read high; 1 = no-compound wells, NADH background | AID 709;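 active means at 10 µM, mean starting fluorescence two-fold or more over control wells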;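 further: signal is the first read of a kinetic run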
DPM-DC inhibit: S. pneumoniae DPM-DC inhibition | purified DPM-DC, PK/LDH coupled NADH fluorescence | calls only at 10 µM | actives 0.49% (n = 65,000) | AID 556;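 active means the 320 compounds with the highest percent inhibition in the single-dose primary screen, excluding strongly autofluorescent ones, cut at about 32% in these data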;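 further: kinetic rate of NADH fluorescence loss reporting ADP formed by the decarboxylase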
Spn PMK inh: inhibitors of Streptococcus pneumoniae phosphomevalonate kinase | purified PMK, PK/LDH-coupled NADH absorbance 340 nm | inhibition, % at 10 µM | actives 0.49% (n = 65,000);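 active means top-ranked compounds by inhibition in the single 10 µM screen, taking a fixed number of the strongest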;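 further: 0% = full reaction with DMSO carrier and 100% = background rate without enzyme reaction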
Active calls of the source: *; i = inactive; · = no result given; + = active, no number; [ ] = another dose, or the depositor's remark.

SMILES | Abs 340nm | Spn MK inh | NADH enzymes | Fluor 339 460 | DPM-DC inhibit | Spn PMK inh
O=C(Nc1ccc2oc(-c3ccncc3)nc2c1)c1ccccc1F | 1.05 | 14.0 | 15.0% | 3.71* | · | 16.0
COc1ccc(N(Cc2cc3ccccc3[nH]c2=O)C(=O)C2CCCO2)cc1 (configuration not stated) | 1.04 | 12.0 | 4.0% | 1.26 | i | 0.0
COc1cc(OC)c(NC(=O)c2ccco2)cc1Cl | 0.99 | 9.0 | 11.0% | 1.01 | i | 5.0
Cc1cc(C)n(-c2nc(NCCO)c3c4c(sc3n2)CCCC4)n1 | 1.07 | 2.0 | 4.0% | 1.65 | i | 9.0
Nc1c(C(=O)NC2CCCCC2)c2nc3ccccc3nc2n1/N=C/c1ccco1 | 1.05 | 9.0 | 11.0% | 3.68* | · | 13.0
COc1ccc(C2CC(c3cccc(C)c3)n3nc(N)nc3N2)cc1 (configuration not stated) | 1.08 | 6.0 | 40.0% | 0.14 | + | 15.0
Cc1cccc(N2CCN(c3nc4ccc(Cl)cc4n4cnnc34)CC2)c1C | 1.11 | 8.0 | 9.0% | 2.08* | · | 10.0
COc1ccc2nc(N3CCC(O)CC3)c(C#N)cc2c1 | 0.99 | 10.0 | 20.0% | 2.87* | i | 21.0
CCOCCCn1c(=N)c(C(=O)Nc2cc(C)on2)cc2c(=O)n3ccccc3nc21 | 1.01 | 1.0 | 1.0% | 2.13* | · | 0.0
COc1cccc(C(=O)Nc2nnc(-c3ccc(Cl)cc3)o2)c1 | 1.09 | 0.0 | 5.0% | 1.28 | i | 6.0
COc1cc2c(C(=O)NCc3ccccn3)cn(C)c(=O)c2cc1OC | 1.02 | 3.0 | 2.0% | 1.14 | i | 0.0
COc1ccc(-n2ncc3c(N4CCC(C(N)=O)CC4)ncnc32)cc1 | 0.99 | 7.0 | 4.0% | 1.09 | i | 5.0
Cc1ccc(-c2noc(CN3C(C)CCCC3C)n2)cc1 (configuration not stated) | 0.99 | 11.0 | 5.0% | 1.06 | i | 15.0
C=CCn1c(NC(=O)c2ccc(Br)o2)c(C(=O)OCC)sc1=S | 1.12 | 20.0 | 10.0% | 1.07 | i | 8.0
CCOc1ccc2[nH]c(=O)c(CN(Cc3ccc(F)cc3)C(=O)c3ccco3)cc2c1 | 1.04 | 6.0 | 8.0% | 1.66 | i | 1.0
COC(=O)c1cc(NS(=O)(=O)c2ccc(OC)c(OC)c2)ccc1Cl | 1.03 | 9.0 | 6.0% | 1.14 | i | 10.0
O=c1c2ccccc2nc2n1CCCCC2 | 1.01 | 7.0 | 5.0% | 1.04 | i | 8.0
Nc1ccc2nc3n(c(=O)c2c1)CCC3 | 1.08 | 6.0 | 9.0% | 2.11* | · | 12.0
c1cc(-c2nc3ccccc3o2)nc(-c2nc3ccccc3o2)c1 | 0.98 | 10.0 | 5.0% | 1.16 | i | 15.0
COc1ccc(CNc2oc(-c3ccccc3)nc2C#N)cc1 | 1.02 | 3.0 | 1.0% | 1.96 | · | 0.0
COc1ccc(-c2ccc(-c3noc(C(C)C)n3)c(OC)n2)cc1 | 1.05 | 7.0 | 4.0% | 3.99* | · | 0.0
CCc1ccc(NC(=O)c2ccc3c(c2)C(=O)N(Cc2ccco2)C3=O)cc1 | 1.06 | 3.0 | 1.0% | 1.16 | i | 1.0
COc1cccc2cc(C(=O)NCC3CCCO3)c(=O)oc12 (configuration not stated) | 1.08 | 9.0 | 12.0% | 1.41 | i | 6.0
Cc1cccc(C2Nc3ccccc3C(=O)N2c2ccccc2)n1 (configuration not stated) | 1.05 | 3.0 | 3.0% | 2.16* | · | 3.0
O=C(CN(C1CCCCC1)S(=O)(=O)c1ccc(Cl)cc1)NCc1ccncc1 | 1.03 | 3.0 | 3.0% | 1.11 | i | 7.0
SMILES | Abs 340nm | Spn MK inh | NADH enzymes | Fluor 339 460 | DPM-DC inhibit | Spn PMK inh
O=C1c2ccccc2NC(c2ccccc2)N1Cc1ccco1 (configuration not stated) | 1.03 | 8.0 | 5.0% | 2.19* | · | 1.0
O=c1oc2c3c4c(cc2c2c1CCC2)OCCN4CCC3 | 1.05 | 4.0 | 7.0% | 2.19* | · | 10.0
CCn1c(=O)c2cc(C(=O)N3CCOCC3)sc2c2ccccc21 | 1.12 | 6.0 | 5.0% | 2.14* | · | 3.0
COc1ccc(N(C(=O)c2ccco2)S(=O)(=O)c2cc(OC)ccc2OC)cc1 | 0.99 | 11.0 | 2.0% | 1.03 | i | 0.0
COc1ccc(CCNc2oc(-c3ccccc3OC)nc2C#N)cc1 | 1.01 | 16.0 | 6.0% | 2.96* | · | 18.0
OC(COc1ccc(C2C=CCC2)cc1)CN1CCCCC1 (configuration not stated) | 1.04 | 10.0 | 4.0% | 1.09 | i | 2.0
O=C1N2CCSC2=NC1(NS(=O)(=O)c1ccccc1)C(F)(F)F (configuration not stated) | 1.03 | 0.0 | 0.0% | 1.11 | i | 0.0
O=C1NC(=S)SC1=C1CCCCCC1 | 1.19 | 15.0 | 15.0% | 0.93 | i | 18.0
COC(=O)CC(=O)CSc1nc2c(cc1C#N)CCCCC2 | 1.07 | 0.0 | 0.0% | 3.87* | · | 0.0
O=C(CSc1nnc2ccccn12)Nc1ccccc1C(=O)NC1CC1 | 1.01 | 0.0 | 17.0% | 0.94 | + | 14.0
Cn1nc(-c2ccc(Cl)cc2)c2cc(C(=O)NCCN3CCOCC3)sc21 | 1.1 | 5.0 | 8.0% | 2.13* | · | 10.0
CCOC(=O)c1snc(C(=O)NC2CCCCC2)c1N | 1.03 | 8.0 | 3.0% | 2.02* | i | 0.0
Cc1cccc(C)c1NC(=O)Cn1c(=O)n(CCCC(=O)NCc2ccco2)c(=O)c2sccc21 | 1 | 5.0 | 6.0% | 1.02 | i | 13.0
O=c1[nH]c2ccccc2n1CCCN1CCN(C(c2ccccc2)c2ccccc2)CC1 | 0.98 | 8.0 | 3.0% | 1.04 | i | 7.0
CCOc1ccc(N(Cc2cc3cc(OC)ccc3[nH]c2=O)C(=O)C2CCCO2)cc1 (configuration not stated) | 1.13 | 1.0 | 8.0% | 3* | i | 0.0
CC1CCc2nc(N)c(C#N)c(-c3ccncc3)c2C1 (configuration not stated) | 1.09 | 11.0 | 13.0% | 3.75* | · | 15.0
O=C(NCc1ccccn1)c1coc(=O)c(Br)c1 | 1.17 | 11.0 | 9.0% | 2.37* | · | 7.0
CCN(CCCNS(=O)(=O)c1ccc2c(c1)CCN2C(C)=O)c1cccc(C)c1 | 1.04 | 5.0 | 3.0% | 1.08 | i | 5.0
CCOc1cc2oc(=O)c3c(c2cc1Cl)CCC3 | 1.03 | 0.0 | 2.0% | 1.48 | i | 4.0
CCc1ccc2[nH]c(=O)c(CN(Cc3ccccc3OC)Cc3nnnn3Cc3ccco3)cc2c1 | 1.04 | 4.0 | 2.0% | 1.23 | i | 1.0
